Measured values from PubChem BioAssay (NCATS).
Results filed as inconclusive are left out. Unmarked numbers belong to inactive results. The source made the active and inactive calls. Calls come from the whole dose curve; as a rule, active = well fitted curve in the direction sought with a large enough effect; inconclusive = small, poorly fitted or top-dose-only effect, or another doubt; inactive = no such curve, though single readings can be large; an effect the other way counts as inactive or inconclusive.

assay: qHTS assay to identify small molecule inhibitors of chordoma cells - UCH-2 (AID 1259356); settings: UCH-2 chordoma viability, CellTiter-Glo ATP luminescence, 48 h; series mostly up to 46.1 µM; activity change, negative = inhibition: at the top concentration
% is set by controls: 0 for no effect and ±100 for the full control effect.

SMILES | activity change, negative = inhibition
Cc1c[nH]c2ccccc12 | 6.3%
Oc1ccccc1C=NCc1ccccc1 | 12.5%
CN(Cc1ccc(C(C)(C)C)cc1)Cc1cccc2ccccc12 | 4.95%
C=CCN1CCc2nc(N)sc2CC1 | 4.32%
Cc1cc(C)cc(OCC2CNC(=O)O2)c1 (centres undefined) | -1.63%
C=C[C@@]1(C)CC(=O)[C@]2(O)[C@@]3(C)[C@@H](O)CCC(C)(C)[C@@H]3[C@H](O)[C@H](OC(C)=O)[C@@]2(C)O1 | -4.99%
CCOc1cc(OCC)c(C(=O)CCC(=O)O)cc1OCC | -13.6%
O=C(Nc1ccc([N+](=O)[O-])cc1)Nc1ccc([N+](=O)[O-])cc1 | 5.3%
CNCCCCOc1ccccc1Cc1ccccc1 | -1.58%
COc1cc(C(=S)N2CCOCC2)ccc1O | -0.948%
CCc1oc2ccccc2c1C(=O)c1cc(Br)c(O)c(Br)c1 | -1.91%
CC(C)Nc1cccnc1N1CCN(C(=O)c2cc3cc(NS(C)(=O)=O)ccc3[nH]2)CC1 | -15.1%
O=C1C(O)=C(O)C(=O)C(O)=C1O | -1.92%
CCCCN=C(N)N=C(N)N | 9.32%
CCCN(CCc1cccs1)[C@H]1CCc2c(O)cccc2C1 | 7.5%
CCOc1ccccc1C(N)=O | 6.24%
C=C1c2cccc(O)c2C(O)=C2C(=O)[C@]3(O)C(O)=C(C(N)=O)C(=O)[C@@H](N(C)C)[C@@H]3[C@@H](O)[C@H]12 | -1.5% [at 20.6 µM]
CCCCCN=C(N)N/N=C/c1c[nH]c2ccc(OC)cc12 | 10.1%

SMILES | activity change, negative = inhibition
O=C(O)Cc1csc(-c2ccc(Cl)cc2)n1 | -15%
CCN(CC)CCNC(=O)COc1ccc(OC)cc1 | 2.01%
C[N+]1(C)CCC(=C(c2ccccc2)c2ccccc2)CC1 | -2.01% [at 20.6 µM]
CCCCN1C[C@H](O)[C@@H](O)[C@H](O)[C@H]1CO | -3.56%
NS(=O)(=O)c1cc2c(cc1Cl)NC(CC1CCCC1)NS2(=O)=O (centres undefined) | 7.01% [at 20.6 µM]
CCOC(=O)c1ccc(N)cc1 | 1.6% [at 20.6 µM]
CC(=O)Nc1ccc(S(=O)(=O)Nc2ccc([N+](=O)[O-])cc2)cc1 | 23.1%
CC(=O)Nc1ccc(OC(=O)c2ccccc2OC(C)=O)cc1 | 0.669%
CCc1ccc(C(=O)C(C)CN2CCCCC2)cc1 (centres undefined) | 4.73%
CCN1CCN(C(=O)N[C@@H](C(=O)N[C@@H]2C(=O)N3C(C(=O)O)=C(CSc4nnnn4C)CS[C@H]23)c2ccc(O)cc2)C(=O)C1=O | 6.36%
C/C=C/C=N/NC(=O)c1ccncc1 | 9.59%
CCOCCn1c(N2CCCN(C)CC2)nc2ccccc21 | 10.7%
N/C(=N\N=C\c1ccc(Cl)cc1)N/N=C/c1ccc(Cl)cc1 | 11.1%
COc1ccc(C(=O)c2ccccc2O)c(O)c1 | 9.67% [at 20.6 µM]
Nc1ccc(S(=O)(=O)NCc2ccccc2)cc1 | 7.91%
O=C1OC2(c3ccccc31)c1cc(Br)c(O)c(Br)c1Oc1c2cc(Br)c(O)c1Br | -23.3%
CC(=O)OCC1=C(C(=O)O)N2C(=O)[C@@H](NC(=O)CSc3ccncc3)[C@H]2SC1 | 3.18%
O=C1OC(CN2CCOCC2)CN1/N=C/c1ccc([N+](=O)[O-])o1 (centres undefined) | 8.26% [at 20.6 µM]

assay: P-glycoprotein substrates identified in KB-8-5-11 adenocarcinoma cell line, qHTS therapeutic library screen (AID 1346987); settings: KB-8-5-11 (P-gp overexpressing) viability, CellTiter-Glo, 72 h; series mostly up to 44.5 µM; activity change, negative = cytotoxicity: at the top concentration; note: nearly all actives have a fitted effect of over 65% in size
Method in brief: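 Steps: plate 500 KB-8-5-11 cells/well in DMEM + 10% FCS (colchicine removed); pin compounds in dose-response; incubate 72 h, 37 degree C, 5% CO2; add CellTiter-Glo, 5 min; read luminescence.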

SMILES | activity change, negative = cytotoxicity | outcome
Cc1c[nH]c2ccccc12 | -0.617% | 
Oc1ccccc1C=NCc1ccccc1 | 10.8% | 
CN(Cc1ccc(C(C)(C)C)cc1)Cc1cccc2ccccc12 | -13.9% | 
C=CCN1CCc2nc(N)sc2CC1 | 8.73% | 
Cc1cc(C)cc(OCC2CNC(=O)O2)c1 (centres undefined) | -9.84% | 
C=C[C@@]1(C)CC(=O)[C@]2(O)[C@@]3(C)[C@@H](O)CCC(C)(C)[C@@H]3[C@H](O)[C@H](OC(C)=O)[C@@]2(C)O1 | 0.996% | 
CCOc1cc(OCC)c(C(=O)CCC(=O)O)cc1OCC | -5.56% | 
O=C(Nc1ccc([N+](=O)[O-])cc1)Nc1ccc([N+](=O)[O-])cc1 | -14.7% | 
COc1cc(C(=S)N2CCOCC2)ccc1O | 3.17% | 
CCc1oc2ccccc2c1C(=O)c1cc(Br)c(O)c(Br)c1 | -27% | 
CC(C)Nc1cccnc1N1CCN(C(=O)c2cc3cc(NS(C)(=O)=O)ccc3[nH]2)CC1 | -16% | 
O=C1C(O)=C(O)C(=O)C(O)=C1O | -8.25% | 
CCCCN=C(N)N=C(N)N |  | inactive
CCOc1ccccc1C(N)=O | 1.06% | 
C=C1c2cccc(O)c2C(O)=C2C(=O)[C@]3(O)C(O)=C(C(N)=O)C(=O)[C@@H](N(C)C)[C@@H]3[C@@H](O)[C@H]12 | -8.58% [at 17.3 µM] | 
CCCCCN=C(N)N/N=C/c1c[nH]c2ccc(OC)cc12 | 12.4% | 
O=C(O)Cc1csc(-c2ccc(Cl)cc2)n1 | -2.4% | 

SMILES | activity change, negative = cytotoxicity | outcome
CCN(CC)CCNC(=O)COc1ccc(OC)cc1 | 6.51% | 
C[N+]1(C)CCC(=C(c2ccccc2)c2ccccc2)CC1 | 1.05% [at 17.3 µM] | 
CCCCN1C[C@H](O)[C@@H](O)[C@H](O)[C@H]1CO | 1.67% | 
NS(=O)(=O)c1cc2c(cc1Cl)NC(CC1CCCC1)NS2(=O)=O (centres undefined) | 9.98% [at 17.3 µM] | 
CCOC(=O)c1ccc(N)cc1 | 3.16% [at 17.3 µM] | 
CC(=O)Nc1ccc(S(=O)(=O)Nc2ccc([N+](=O)[O-])cc2)cc1 | 5.26% | 
CC(=O)Nc1ccc(OC(=O)c2ccccc2OC(C)=O)cc1 | 0.0419% | 
CCc1ccc(C(=O)C(C)CN2CCCCC2)cc1 (centres undefined) | -3.27% | 
CCN1CCN(C(=O)N[C@@H](C(=O)N[C@@H]2C(=O)N3C(C(=O)O)=C(CSc4nnnn4C)CS[C@H]23)c2ccc(O)cc2)C(=O)C1=O | 25.4% | 
C/C=C/C=N/NC(=O)c1ccncc1 | 0.0958% | 
CCOCCn1c(N2CCCN(C)CC2)nc2ccccc21 | -3.22% | 
N/C(=N\N=C\c1ccc(Cl)cc1)N/N=C/c1ccc(Cl)cc1 | -0.834% | 
Nc1ccc(S(=O)(=O)NCc2ccccc2)cc1 | -0.946% | 
O=C1OC2(c3ccccc31)c1cc(Br)c(O)c(Br)c1Oc1c2cc(Br)c(O)c1Br | -9.6% | 
CC(=O)OCC1=C(C(=O)O)N2C(=O)[C@@H](NC(=O)CSc3ccncc3)[C@H]2SC1 | -3.15% | 
O=C1OC(CN2CCOCC2)CN1/N=C/c1ccc([N+](=O)[O-])o1 (centres undefined) | -20.1% [at 17.3 µM] | 
